Among the data in PubChem BioAssay (NCI) are growth values, retold here.

About 83,000 compounds went through this panel and 20% of them were active in at least one assay; those are over-represented in the sample as a whole.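 Results are percent growth after 48 hours of single-concentration exposure. 100 means growth as in untreated cells, lower positive values show inhibition; negative values down to -100 show cell death.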 Values without a mark were called inactive. Activity calls are given as the source filed them. How the source made its calls: active means growth percent below 10; inactive means the rest.

What all share (test): NCI-60 one-dose screen, 48 h (100 = growth as untreated, 0 = no growth, -100 = all killed)
Holding throughout (conditions): 10 µM unless noted

The test system of test [1] is NCI-H23 lung.
The subject of test [2] is NCI-H226 lung.
In test [3] the test system is NCI-H322M lung.
Test [4] relates to HOP-62 NSCLC.
Test [5] relates to NCI-H460 lung.
Test [6] has as its system HOP-92 NSCLC.
The subject of test [7] is NCI-H522 lung.
Test [8] deals with A549/ATCC NSCLC.
In test [9] the test system is 786-0 renal.
Test [10] deals with COLO 205 colon.

For the molecule `O=c1cc(/C(=C2/C=CC=N2)c2ccc[nH]2)c2cc(Cl)ccc2o1`, the growth in [1] was 62.3%; in test [2], 35%; in test [3] it was 55.8%; in test [4], 50.4%; in [5] it was 24.3%; in test [6] it was 66.5%. The growth in [7] was 56.1%; in test [8], 55.2%; in test [9] it was 22.4%; in test [10], 87.2%.

Regarding `OCc1ccc(N2CCc3cccc(F)c3C2)cc1Cl`, the growth in [1] is 84.7% [0.1 µM]; in test [2], -6.37% [0.1 µM] (active); in [3], 106% [0.1 µM]; in test [4], 44.7% [0.1 µM]; in [5], 31% [0.1 µM]; in [6], 82.3% [0.1 µM]. For the same molecule, the growth in test [7] is 80.6% [0.1 µM]; in test [8], 62.9% [0.1 µM]; in [9] it was 66.4% [0.1 µM]; in test [10], 24.9% [0.1 µM].

On to `COc1ccc2c(c1)O/C(=C\c1cccc(OCC(=O)Nc3nc4c(s3)CCCC4)c1)C2=O`, for which the growth in test [1] was 37.8%; in test [2], 86.9%; in [3] it was 95.4%; in test [4] it was 103%; in test [5] it was 115%; in test [6], -23.4% (active). Also, the growth was -91.4% (active) in test [7], 94.6% in [8], 89.9% in [9] and 113% in [10].

On to `O=C1c2cc3c(cc2-c2c1c1ccc(Cl)cc1c(=O)n2CCCN1CCOCC1)OCO3`, for which the growth is 47.9% in test [1]; 24.9% in test [2]; 89.6% in test [3]; 26.2% in [4]; 18.1% in test [5]; 80.4% in test [6]. Moreover, the growth was 53.5% in [7], 48.7% in test [8], 34.2% in [9] and 54.8% in test [10].

As to `FC(F)(F)Oc1ccc2nc3nc4ccc[nH]c4cc3c2c1`, the growth in test [1] is 64.7%; in test [2], 57.2%; in test [3] it was 71.6%; in test [4], 58.4%; in test [5], 46.2%; in test [6] it was 84.7%. The growth in [7] is 75.3%; in test [8] it was 64.5%; in test [9] it was 46.4%; in test [10], 95.4%.

In the case of `CSc1nc(NCc2ccccc2)c(C#N)c(-c2cccc([N+](=O)[O-])c2)n1`, the growth in test [1] is 93.7%; in [2], 94.5%; in [3], 95.7%; in [4], 89.2%; in [5], 97%; in [6], 77.7%. For the same molecule, the growth in [7] is 85.4%; in test [8], 88.4%; in test [9] it was 96.6%; in [10], 110%.

Regarding `O=C1Nc2c(ccc(Cl)c2Cl)/C1=C\c1cc(C(F)(F)F)cc(C(F)(F)F)c1`, the growth in test [1] was 13.3%; in test [2], 24.5%; in [3], 74.1%; in test [4], 20.2%; in test [5] it was -18% (active); in [6] it was -22.6% (active). Further, the growth in test [7] is 22.3%; in [8], 26%; in [9] it was -11.2% (active); in [10] it was -74.9% (active).

As for `Cc1nc(Nc2ccc(F)c(Cl)c2)sc1C(=O)O`, the growth is 15.7% in [1]; 26.9% in test [2]; 54.3% in [3]; 27.3% in test [4]; 18.1% in [5]; -23.8% (active) in test [6]. Besides, the growth is -9.27% (active) in test [7], 12.9% in test [8], 19.6% in test [9] and 5.72% (active) in [10].

Take `Cc1ccc2c(c1)C(=O)/C(=C/c1cccc(OCC(=O)c3ccc(Cl)cc3)c1)CS2`: the growth in [1] is 79%; in [2], 91.6%; in test [3], 72.9%; in test [4], 105%; in [5] it was 98.8%; in [6], 61.5%. Moreover, the growth in test [7] is 46.8%; in test [8], 103%; in test [9] it was 103%; in test [10] it was 111%.

On to `Cc1cc(C)nc(SC2=C(Nc3ccc(C)c(Cl)c3)C(=O)N(Cc3ccccc3)C2=O)n1`, for which the growth was 62.4% [30 µM] in [1]; 74.5% [30 µM] in [2]; 82% [30 µM] in [3]; 86.9% [30 µM] in [4]; 52.4% [30 µM] in [5]; -4.65% [30 µM] (active) in test [6]. Moreover, the growth in [7] was 73.8% [30 µM]; in [8], 41.2% [30 µM]; in test [9] it was 68.6% [30 µM]; in test [10], 81.2% [30 µM].

Turning to `c1ccc(-c2c(-c3ccccc3)[n+](Cc3ccc4ccccc4c3)c(-c3ccc(-c4nc5ccccc5s4)cc3)n2Cc2ccc3ccccc3c2)cc1`, the growth in [1] is -82.1% (active); in test [2], -79.2% (active); in test [3], -92.1% (active); in test [4], -90% (active); in test [5], -67.3% (active); in test [6], -85.4% (active). In addition, the growth is -81.3% (active) in [7], -77.1% (active) in [8], -75.4% (active) in test [9] and -86.1% (active) in test [10].

For the molecule `Cc1cc(N2CCOCC2)nc(NCc2cc(Nc3ccnc4cc(Cl)ccc34)ccc2F)n1`, the growth in test [1] is -32.9% (active); in [2], 16.1%; in [3], -27.6% (active); in test [4], -63% (active); in [5], -65.7% (active); in [6], -30.8% (active). Besides, the growth is -61% (active) in test [7], -49.4% (active) in test [8], -93.7% (active) in test [9] and -70.9% (active) in test [10].

Take `CC(=O)O[C@H]1CC[C@]2(C)[C@H]3CC=C4[C@@H]5CC(C)(C)CC[C@]5(C(=O)NCCNCCNCCN)CC[C@@]4(C)[C@]3(C)CC[C@H]2C1(C)C`: the growth was 86.5% in test [1]; 91.4% in [2]; 95.2% in test [3]; 87.5% in [4]; -56.3% (active) in test [5]; 61.9% in test [6]. The growth in test [7] is 54.3%; in test [8], 43%; in [9] it was -56.3% (active); in [10], -93.1% (active).
